Data published in PubChem BioAssay AID2153 (The Scripps Research Institute Molecular Screening Center, 2009).
The whole screen tested about 2,400 compounds, of which about 2,000 (83%) were called active. So high a share suggests a set chosen from earlier hits. These entries were drawn from the full list. A number with no mark means an inactive call.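 The calls were made as follows: active = inhibition above the solvent-only control well mean plus 3 SD, limit set per screening run (cut at about 23% in these data); inactive = the rest.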

target: Guanyl-specific ribonuclease T1 (Aspergillus oryzae (strain ATCC 42149 / RIB 40)) (UniProt P00651); experiment: RNase T1 inhibitors, counter-screen for TPT1 inhibitor project, biochemical, fluorescence polarization (AID 2153); conditions: RNase T1 cleavage, 1536-well, at 5 µM, active compounds read high;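 also: plate controls were DMSO wells with enzyme for no effect and wells without RNase T1 for full effect; inhibitors block cleavage so intact labeled substrate keeps polarization high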
Sequence (P00651 whole entry, looked up): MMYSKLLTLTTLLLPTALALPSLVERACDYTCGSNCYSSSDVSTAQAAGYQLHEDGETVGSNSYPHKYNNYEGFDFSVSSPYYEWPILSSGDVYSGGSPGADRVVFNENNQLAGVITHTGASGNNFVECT

SMILES | inhibition
COc1ccc(N=C(C)c2sc3ccccc3c2O)cc1 | 82.8% (active)
NC(=O)c1c(Nc2nc3c(F)cccc3s2)sc2c1CCCC2 | 97.8% (active)
COc1cc(/C=C2/C(=O)NN(c3cccc(Cl)c3)C2=O)cc(Br)c1O | 150% (active)
COC(=O)c1[nH]c2cccc(C)c2c1NC(=O)CN1CCCc2ccccc21 | 29.8% (active)
CCCOc1ccc(Cn2c(O)cc(=O)[nH]c2=O)cc1 | 30.3% (active)
CCOC(=O)c1c(CC(C)C)csc1/N=C/C1=C(O)CCCC1=O | 17.9%
Nc1c(C(=O)c2cccs2)sc2nsc(SCCN3CCCCC3)c12 | 73.8% (active)
CCN1/C(=C/c2ccc3ccc(C)cc3[n+]2CC)Sc2ccccc21 | 59.6% (active)
Cc1ccc(CSCC2Nc3ccc(C(=O)N4CCN(c5ccc(F)cc5)CC4)cc3NC2=O)cc1 (stereo unspecified) | 22.8% (active)
Cn1ccc(=NC=C(C#N)C#N)c2ccccc21 | 31.9% (active)
C=CCC1=C/C(=C\c2c(N)n3nc(CC(=O)N4CCOCC4)sc3nc2=O)C=C(OC)C1=O | 106% (active)
CCn1c(/C=C/c2ccc([N+](=O)[O-])o2)nc2ccccc2c1=O | 49.4% (active)
N#C/C(=C\c1ccc(N2CCOCC2)o1)C(=O)N1CCOCC1 | 165% (active)
Oc1ccc(/C=N/Nc2nc(-c3ccccc3F)nc3ccccc23)c(O)c1 | 41.4% (active)
CCCCCCc1cc2cc(-c3nnc(-c4ccccc4)o3)c(=O)oc2cc1O | 110% (active)
N#C/C(=C/c1ccc(N2CCOCC2)o1)C(=O)N1CCOCC1 | 178% (active)
Cc1ccc(Nc2ccccc2N)cc1 | 36% (active)
CC[n+]1cc(C)ccc1/C=C/c1ccc(N(C)C)cc1 | 51.2% (active)
O=C(Cc1nc2ccccc2[nH]c1=O)c1ccc(Cl)cc1 | 65.7% (active)
Cc1cccc(NC(=O)c2ccc(COc3ccccc3[N+](=O)[O-])o2)n1 | 8.35%
O=C(Nc1ccc(S(=O)(=O)Nc2nccs2)cc1)c1cc(-c2ccncc2)nc2ccccc12 | 64.3% (active)
O=C1NC(=O)C2C1C(c1ccc([N+](=O)[O-])cc1)=NN2Cc1ccccc1 (stereo unspecified) | 48% (active)
Cc1ccc(S(=O)(=O)N(C)c2nc3ccccc3n3c(C(C)C)nnc23)cc1 | 3.03%
CCOc1nnc(C)c2c(C)n(-c3cccc(Cl)c3)nc12 | 88.4% (active)
Cc1cccc2cc3c(N)c(C(=O)N4CCCc5ccccc54)sc3nc12 | 68.5% (active)
O=S(=O)(O)Oc1c[nH]c2ccccc12 | 49.5% (active)
